The values that follow come from PubChem BioAssay (NCI).

SMILES strings stand for the structures. This is part of a sample that, as a whole, favours compounds with a hit. Of some 83,000 tested, about 20% had one in any assay.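 Method: cells in 96-well plates; compound added at one concentration; 48 h incubation; percent growth measured; values under 10 scored active.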 Activity calls are given as the source filed them.

The subject of the test is OVCAR-5 ovarian. Put plainly: NCI-60 one-dose screen, 48 h (100 = growth as untreated, 0 = no growth, -100 = all killed). As to conditions: 10 µM unless noted.
On to `COc1ccc(CN2C(=O)/C(=C/c3nc(CO)cs3)SC2=S)cc1`, for which the growth was 107% (inactive). With `O=C(Nc1cc(F)cc2cccnc12)c1cnc(N2CCOCC2)cn1`, the growth was 65.6% (inactive). In the case of `CC1OC(O[C@@H]2[C@H](O)C(CO)OC(O[C@H]3COC(O[C@H]4CC[C@]5(C)[C@H]6CC[C@]78OC[C@@]9(CCC(C)(C)C[C@H]97)[C@H](O)C[C@@]8(C)[C@]6(C)CC[C@H]5C4(C)C)[C@@H](OC4OC(CO)[C@@H](O)[C@@H](O)[C@@H]4O)[C@@H]3O)[C@H]2OC2OC[C@@H](O)[C@@H](O)[C@@H]2O)[C@@H](O)[C@@H](O)[C@H]1O` (stereo not given in full), the growth is -69% (active). To `C#C[C@]1(O)CC[C@H]2[C@@H]3CC=C4c5sc(Nc6cccc(Cl)n6)nc5CC[C@]4(C)[C@H]3CC[C@@]21C` belongs 22.8% (inactive). With `Cc1ccc(/C=C/CC(=O)Nc2ccc(C(=O)Nc3ccc(F)cc3N)nc2)cn1`, the growth is 38.5% (inactive). To `O=C1[C@@H]2Cc3c([nH]c4ccccc34)[C@H](c3c(Cl)cccc3Cl)N2C(=O)CN1C1CCN(Cc2ccccc2)CC1` belongs 63% (inactive); to `C#CCOc1ccc(C(Nc2ccc(OC)cc2)c2nnnn2C2CCCCC2)cc1` (stereo not given), 102% (inactive). To `COc1cc(C(=O)c2cc(C(C)=O)c3c4ccccc4ccn23)cc(OC)c1OC` belongs 69.9% (inactive); to `Cc1[nH]nc2ccc(-c3nc4cnc(N5CCN(C)CC5)cn4c3Nc3ccc(F)cc3Br)cc12`, 80.3% (inactive); to `O=C(Nc1cccc(Cl)c1)Nc1nc2ccc(-c3cccc4ccccc34)cc2s1`, 84% (inactive).
